From PubChem BioAssay AID463115 (University of Pittsburgh Molecular Library Screening Center, 2010)
About 130 (0.059%) of roughly 220,000 compounds were called active. This is one part of a sample in which actives are shown more often than they occur. Rule as the data show it: active = inhibition above about 25%; inactive = the rest.

These compounds were tested against Furin (Homo sapiens) (UniProt P09958) (assay: furin protease activity blockers – biochemical, fluorescence intensity, primary screen (AID 463115)). Details: purified furin, fluorogenic substrate cleavage, hits give high values; at 30 µM unless noted.
Sequence of Furin (Homo sapiens) (P09958 108-714 limits assumed): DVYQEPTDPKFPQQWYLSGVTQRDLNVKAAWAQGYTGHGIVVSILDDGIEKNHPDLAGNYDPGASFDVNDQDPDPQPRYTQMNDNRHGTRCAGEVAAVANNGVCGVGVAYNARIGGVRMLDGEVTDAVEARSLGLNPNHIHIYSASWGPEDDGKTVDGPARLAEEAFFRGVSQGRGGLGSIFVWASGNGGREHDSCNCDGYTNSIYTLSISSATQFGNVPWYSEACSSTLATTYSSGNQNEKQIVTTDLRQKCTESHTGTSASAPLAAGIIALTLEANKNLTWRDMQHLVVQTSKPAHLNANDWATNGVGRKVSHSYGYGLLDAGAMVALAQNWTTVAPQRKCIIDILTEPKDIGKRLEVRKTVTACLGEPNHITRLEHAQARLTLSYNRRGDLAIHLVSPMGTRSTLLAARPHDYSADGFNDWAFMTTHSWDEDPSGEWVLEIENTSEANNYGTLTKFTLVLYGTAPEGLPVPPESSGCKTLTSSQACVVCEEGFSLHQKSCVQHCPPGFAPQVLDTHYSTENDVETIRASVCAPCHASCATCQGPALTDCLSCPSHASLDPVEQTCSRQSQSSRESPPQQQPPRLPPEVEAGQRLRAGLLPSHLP
In the case of `COCCNc1nc2nonc2nc1N1CCCC1c1nccs1` (stereo not given), the inhibition is reported as -8.2% (inactive).
`CCC(CC)c1nnc(NC(=O)c2nn(C)c(=O)c3ccccc23)s1` was tested, and the inhibition was -10.6% (inactive).
`CCn1c(=O)c([N+](=O)[O-])c(NCc2ccc3c(c2)OCO3)c2ccccc21` was tested, and the inhibition was -12.9% (inactive).
`COc1cc(OC)c(C(=O)OC(C)C(=O)Nc2cc(C(F)(F)F)ccc2Cl)cc1OC` (stereo not given) was tested, and the inhibition was -12.3% (inactive).
`CC(C)(C)NC(=O)NC(=O)COC(=O)Cc1ccc(Cl)cc1Cl` was tested, and the inhibition was -11.5% (inactive).
For `CC(=O)C1=C(C)NC(=O)NC1c1cc(Br)ccc1OCC#N` (stereo not given), the inhibition was -17.2% [at 20 µM] (inactive).
With `CN(C)/N=C/c1cn(-c2ccccc2)nc1-c1cccnc1` the inhibition was 1.34% (inactive).
In the case of `CSc1ccc(C#N)cc1NC(=O)c1ccc(Cl)cc1`, the inhibition is reported as -25.3% [at 20 µM] (inactive).
In the case of `O=C(O)Cc1csc(NC(=O)CSc2nnnn2-c2ccc(O)cc2)n1`, the inhibition is reported as -27.1% (inactive).
For `Cc1ccc(-c2cc(C(F)(F)F)n3ncc(C(=O)N4CCCCC4c4cccnc4)c3n2)cc1` (stereo not given), the inhibition was -31.6% (inactive).
With `CC(=O)c1sc(NC(=O)c2cccc3ccccc23)nc1C` the inhibition was -10.7% [at 20 µM] (inactive).
For `CC(CC(=O)O)CC(=O)NNC(=O)c1cccc(Br)c1` (stereo not given), the inhibition was 4.22% (inactive).
For `CCCCNC(=O)OC(C)CNC(=O)OC` (stereo not given), the inhibition was -9.97% [at 20 µM] (inactive).
For `NNc1nc2c(Cl)cccc2s1`, the inhibition was -15.9% (inactive).
`Cc1c(Br)cc(C(=O)N2CCCCCC2)c(C)c1C` was tested, and the inhibition was -19.1% [at 20 µM] (inactive).
In the case of `Cn1c(=O)n(C)c2cc(NS(=O)(=O)c3ccc(F)cc3)ccc21`, the inhibition is reported as -20.7% (inactive).
`CSc1ccc(C(=O)C2CCCN(C(=O)c3ccc(C)nc3)C2)cc1` (stereo not given) was tested, and the inhibition was -11.4% (inactive).
In the case of `O=C(C1=C[C@H](c2coc3ccccc3c2=O)C[C@H](OCc2ccc(CO)cc2)O1)N1CCN(Cc2ccccc2)CC1`, the inhibition is reported as -22.1% (inactive).
`CC(Sc1nnc(Cc2ccc([N+](=O)[O-])cc2)o1)C(N)=O` (stereo not given) was tested, and the inhibition was -20.4% [at 20 µM] (inactive).
In the case of `Cc1cc(Nc2ccc(N3CCOCC3)cc2)c2cccc(C)c2n1`, the inhibition is reported as 3.96% (inactive).
In the case of `CCc1cc(Br)ccc1NC(=O)C1CCCO1` (stereo not given), the inhibition is reported as -9.19% [at 20 µM] (inactive).
`Cc1ccc(NC(=O)C(=O)NCc2ccco2)c(C)c1` was tested, and the inhibition was -25.7% (inactive).
For `COc1ccc(OC)c(S(=O)(=O)NCCC(C)C)c1`, the inhibition was -25.7% (inactive).
With `O=C(Nc1cccc(Cl)c1)c1cc([N+](=O)[O-])ccc1N1CCN(CCO)CC1` the inhibition was -21.2% (inactive).
With `O=c1[nH]c(CCl)nc2cc(-c3ccc(Cl)cc3)sc12` the inhibition was -0.616% [at 20 µM] (inactive).
